What all share (assay): peptide microarray binding signal (635 nm), min-max normalized on array (fraction of array maximum); higher = stronger binding
Experiment [1] addresses T1, HaloTag-ATRX ADD domain (163-292).
T1 chain: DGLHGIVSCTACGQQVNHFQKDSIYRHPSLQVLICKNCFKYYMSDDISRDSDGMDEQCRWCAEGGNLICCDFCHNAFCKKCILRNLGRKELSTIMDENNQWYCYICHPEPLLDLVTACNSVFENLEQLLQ
The method in brief:
(§1)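 Binding signal is the mean intensity of triplicate spots, min-max scaled within each library. Histone 13-mer peptide–cellulose conjugates were spotted in triplicate on nitrocellulose with a Cy3 tracer and blocked overnight at 4°C. Probing lasted 1 h at 4°C, either with biotin-labelled HaloTag reader fusions (10 nM to 1 μM) and streptavidin-Alexa Fluor 647 or with rabbit histone antibodies (1:10,000 to 1:2,000) and anti-rabbit Alexa 647. An Axon GenePix 4000B read signal at 635 nm and misprints at 532 nm.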

The target of experiment [2] is HaloTag-ING2 PHD (mouse Ing2 200-280). In a few lines: as §1
The target in experiment [3] is anti-H3K4me3 antibody ab8580. In a few lines:
as §1

For experiment [4], the target named is anti-H3K9me3 antibody ab8898. In a few lines:
as §1

The mark [5] stands for this setting: peptide region: H3 73-85, peptide modifications: H3K79me3, binder concentration: 1:2,000 dilution.
Setting [6] is: peptide region: H3 73-85, peptide modifications: H3K79me3, binder concentration: 1:10,000 dilution.
Where [7] appears, read: peptide region: H3 73-85, peptide modifications: H3K79me3 H3T80ph, binder concentration: 1:2,000 dilution.
The mark [8] stands for this setting: peptide region: H3 73-85, peptide modifications: H3K79me3 H3T80ph, binder concentration: 1:10,000 dilution.
[9] abbreviates: peptide region: H3 112-124, peptide modifications: H3K115ac H3K122me1, binder concentration: 1:2,000 dilution.
Where [10] appears, read: peptide region: H3 112-124, peptide modifications: H3K115ac H3K122me1, binder concentration: 1:10,000 dilution.
Setting [11] is: peptide region: H3 112-124, binder concentration: 1:2,000 dilution.
Setting [12] is: peptide region: H3 112-124, binder concentration: 1:10,000 dilution.
The mark [13] stands for this setting: peptide region: H3 112-124, peptide modifications: H3K115ac H3R116me1, binder concentration: 1:2,000 dilution.
Setting [14] is: peptide region: H3 112-124, peptide modifications: H3K115ac H3R116me1, binder concentration: 1:10,000 dilution.

± gives the standard deviation.

As to EIAQDFKTDLRFQ [H3 73-85 E I A Q D F Kme3 T D L R F Q], the “peptide microarray binding signal” value in experiment [1] (peptide region: H3 73-85, peptide modifications: H3K79me3, binder concentration: 50 nM) was found to be 0.0032 ± 3.5e-05; in experiment [1] (peptide region: H3 73-85, peptide modifications: H3K79me3, binder concentration: 500 nM), 0.0059 ± 0.0008; in experiment [2] (peptide region: H3 73-85, peptide modifications: H3K79me3, binder concentration: 10 nM), 0.00483 ± 8.8e-05; in experiment [2] (peptide region: H3 73-85, peptide modifications: H3K79me3, binder concentration: 100 nM), 0.00723 ± 0.00027; in experiment [3] (setting [5]), 0.00851 ± 0.00073; in experiment [3] (setting [6]), 0.0112 ± 0.0053. The figures for the “peptide microarray binding signal” value in experiment [4] (setting [5]) and in experiment [4] (setting [6]) were 0.227 ± 0.017 and 0.201 ± 0.042, respectively.

Take EIAQDFKTDLRFQ [H3 73-85 E I A Q D F Kme3 Tph D L R F Q]: the “peptide microarray binding signal” value worked out at 0.001066 ± 5.3e-06 in experiment [1] (peptide region: H3 73-85, peptide modifications: H3K79me3 H3T80ph, binder concentration: 50 nM); 0.0021 ± 0.00018 in experiment [1] (peptide region: H3 73-85, peptide modifications: H3K79me3 H3T80ph, binder concentration: 500 nM); 0.00221 ± 6.6e-05 in experiment [2] (peptide region: H3 73-85, peptide modifications: H3K79me3 H3T80ph, binder concentration: 10 nM); 0.00333 ± 0.0011 in experiment [2] (peptide region: H3 73-85, peptide modifications: H3K79me3 H3T80ph, binder concentration: 100 nM); 0.000887 ± 9.8e-05 in experiment [3] (setting [7]); 0.00183 ± 0.00035 in experiment [3] (setting [8]). Besides, the “peptide microarray binding signal” value in experiment [4] (setting [7]) came to 0.0135 ± 0.0079; in experiment [4] (setting [8]), 0.00577 ± 0.0016.

For IHAKRVTIMPKDI [H3 112-124 I H A Kac R V T I M P Kme D I], the “peptide microarray binding signal” value was determined as 0.00809 ± 8.8e-05 in experiment [1] (peptide region: H3 112-124, peptide modifications: H3K115ac H3K122me1, binder concentration: 50 nM); 0.0164 ± 0.00068 in experiment [1] (peptide region: H3 112-124, peptide modifications: H3K115ac H3K122me1, binder concentration: 500 nM); 0.0183 ± 0.00056 in experiment [2] (peptide region: H3 112-124, peptide modifications: H3K115ac H3K122me1, binder concentration: 10 nM); 0.0281 ± 0.0012 in experiment [2] (peptide region: H3 112-124, peptide modifications: H3K115ac H3K122me1, binder concentration: 100 nM); 0.00164 ± 0.00014 in experiment [3] (setting [9]); 0.002054 ± 1.9e-05 in experiment [3] (setting [10]). Moreover, the “peptide microarray binding signal” value came to 0.00136 ± 6.1e-05 in experiment [4] (setting [9]) and 0.00138 ± 1.4e-05 in experiment [4] (setting [10]).

On to IHAKRVTIMPKDI [H3 112-124 I H A K R V T I M P K D I], for which the “peptide microarray binding signal” value in experiment [1] (peptide region: H3 112-124, binder concentration: 50 nM) was 0.00972 ± 0.00063; in experiment [1] (peptide region: H3 112-124, binder concentration: 500 nM), 0.0345 ± 0.00086; in experiment [2] (peptide region: H3 112-124, binder concentration: 10 nM), 0.0135 ± 0.0014; in experiment [2] (peptide region: H3 112-124, binder concentration: 100 nM), 0.0205 ± 0.0093; in experiment [3] (setting [11]), 0.00261 ± 0.00029; in experiment [3] (setting [12]) it was 0.001883 ± 1.8e-05. The results for the “peptide microarray binding signal” value in experiment [4] (setting [11]) and in experiment [4] (setting [12]) were 0.00415 ± 0.00045 and 0.00167 ± 2.8e-05, respectively.

IHAKRVTIMPKDI [H3 112-124 I H A Kac Rme V T I M P K D I]: the “peptide microarray binding signal” value stood at 0.0108 ± 0.00025 in experiment [1] (peptide region: H3 112-124, peptide modifications: H3K115ac H3R116me1, binder concentration: 50 nM); 0.0193 ± 0.00083 in experiment [1] (peptide region: H3 112-124, peptide modifications: H3K115ac H3R116me1, binder concentration: 500 nM); 0.0322 ± 0.0019 in experiment [2] (peptide region: H3 112-124, peptide modifications: H3K115ac H3R116me1, binder concentration: 10 nM); 0.0449 ± 0.0042 in experiment [2] (peptide region: H3 112-124, peptide modifications: H3K115ac H3R116me1, binder concentration: 100 nM); 0.00519 ± 0.0005 in experiment [3] (setting [13]); 0.00542 ± 0.00027 in experiment [3] (setting [14]). The “peptide microarray binding signal” value in experiment [4] (setting [13]) came to 0.00293 ± 0.00034; in experiment [4] (setting [14]) it was 0.00254 ± 3.9e-05.

The values above are taken from the supplement of paper PMC4022240.
